Values without a mark were called inactive. The list shows a part of the results. Activity calls are given as the source filed them.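 How the source made its calls, unless noted: active means inhibition above the hit cutoff set in the earlier primary screen (cut at about 27% in these data); inactive means the rest.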
Columns and labels:
[1] = target: Protein phosphatase methylesterase 1 (Homo sapiens) (UniProt Q9Y570); test: PME-1 inhibitor activity retest, confirmation, biochemical, fluorescence polarization, FP-Rh probe, triplicate (AID 2171); settings: recombinant PME-1, FP-Rh probe fluorescence polarization; at 5.9 µM; active compounds read high;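 further: 0% = enzyme with DMSO and 100% = wells lacking PME-1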
Chain of Protein phosphatase methylesterase 1 (Homo sapiens) (Q9Y570 whole entry, looked up): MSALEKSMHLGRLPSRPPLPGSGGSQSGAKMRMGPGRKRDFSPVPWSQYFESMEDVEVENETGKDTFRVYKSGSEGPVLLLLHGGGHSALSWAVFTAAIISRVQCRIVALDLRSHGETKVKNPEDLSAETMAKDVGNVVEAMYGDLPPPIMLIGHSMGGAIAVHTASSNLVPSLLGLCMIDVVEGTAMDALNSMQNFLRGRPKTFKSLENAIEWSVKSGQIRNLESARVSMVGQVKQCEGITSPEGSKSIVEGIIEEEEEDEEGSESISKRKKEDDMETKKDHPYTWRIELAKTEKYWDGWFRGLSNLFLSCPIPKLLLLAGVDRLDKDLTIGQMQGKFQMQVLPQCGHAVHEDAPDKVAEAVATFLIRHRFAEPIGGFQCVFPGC

[2] = STAT3 reporter inhibitors, retest of hits, confirmation, U3A cells, luciferase, luminescence (AID 1265;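 active means inhibition above the hit cutoff computed for the primary STAT3 screen, cut at about 44% in these data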;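 further: 0% = IL-6 plus DMSO and 100% = IL-6 plus nifuroxazide control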); settings: IL-6 STAT3 luciferase reporter, at 5.7 µM, active compounds read high
[3] = NF-kB reporter inhibitors in human cells, confirmation, counter-screen for STAT3 inhibitor project, cell-based, HEK293T, luciferase, TNF-alpha stimulus (AID 1308;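 active means inhibition above the mean of solvent-only control wells plus 3 SD, cutoff set per campaign, cut at about 13% in these data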;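 further: 0% = TNF-alpha with DMSO and 100% = TNF-alpha with MG high control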); settings: TNF-alpha induced, at 5.7 µM, active compounds read high
[4] = STAT1 reporter inhibitors, IFN-gamma induced, confirmation, counter-screen for STAT3 inhibitor project, cell-based, NIH 3T3, luciferase luminescence (AID 1317;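 active means inhibition above the mean plus 3 SD of solvent-only control wells, limit set per screening run, cut at about 16% in these data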;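 further: 0% = DMSO with IFN-gamma and 100% = nifuroxazide control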); settings: NIH 3T3 STAT1-luciferase reporter, at 5.7 µM, active compounds read high
[5] = StAR promoter reporter inhibitors, counter-screen for LRH-1 inverse agonist project, cell-based, luminescence, high throughput (AID 651611; in the data active means inhibition above about 28%); settings: StAR promoter luciferase reporter counterscreen, at 3.6 µM, active compounds read high
[6] = target: Nuclear receptor subfamily 5 group A member 2 (Homo sapiens) (UniProt O00482); test: LRH-1 (NR5A2) inverse agonists, retest, confirmation, cell-based, luminescence (AID 651613; in the data active means inhibition above about 42%;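 further: HEK293T cells co-transfected with LRH-1 and StAR promoter luciferase reporter; 0% = vehicle wells and 100% = parental cells lacking receptor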); settings: cell-based LRH-1 luciferase reporter, inverse agonism; at 3.6 µM; active compounds read high
Chain of Nuclear receptor subfamily 5 group A member 2 (Homo sapiens) (O00482 whole entry, looked up): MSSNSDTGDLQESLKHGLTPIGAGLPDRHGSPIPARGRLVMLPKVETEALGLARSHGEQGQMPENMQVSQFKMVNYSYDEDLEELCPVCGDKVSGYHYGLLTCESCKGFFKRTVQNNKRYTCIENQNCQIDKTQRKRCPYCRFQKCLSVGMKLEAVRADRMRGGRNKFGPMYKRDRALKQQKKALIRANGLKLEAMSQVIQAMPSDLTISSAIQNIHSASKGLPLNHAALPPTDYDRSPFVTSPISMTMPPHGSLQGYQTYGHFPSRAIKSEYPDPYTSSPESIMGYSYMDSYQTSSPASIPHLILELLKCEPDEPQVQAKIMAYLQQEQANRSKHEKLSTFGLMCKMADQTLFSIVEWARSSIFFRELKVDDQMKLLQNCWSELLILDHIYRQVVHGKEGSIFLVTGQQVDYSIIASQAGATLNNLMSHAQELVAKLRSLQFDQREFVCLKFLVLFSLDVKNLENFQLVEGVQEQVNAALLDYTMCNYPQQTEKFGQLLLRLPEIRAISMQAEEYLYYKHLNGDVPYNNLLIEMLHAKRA

[7] = target: Steroidogenic factor 1 (Homo sapiens) (UniProt Q13285); test: SF1 (NR5A1) inverse agonists, counter-screen for LRH-1 inverse agonist project, cell-based, luminescence, high throughput (AID 651614; in the data active means inhibition above about 44%;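 further: cells cotransfected with StAR promoter reporter and SF1 expression vector; 0% = vehicle on cells with receptor and 100% = vehicle on cells lacking receptor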); settings: cell-based SF1 luciferase reporter, at 3.6 µM, active compounds read high
Chain of Steroidogenic factor 1 (Homo sapiens) (Q13285 whole entry, looked up, the tested form may be a part): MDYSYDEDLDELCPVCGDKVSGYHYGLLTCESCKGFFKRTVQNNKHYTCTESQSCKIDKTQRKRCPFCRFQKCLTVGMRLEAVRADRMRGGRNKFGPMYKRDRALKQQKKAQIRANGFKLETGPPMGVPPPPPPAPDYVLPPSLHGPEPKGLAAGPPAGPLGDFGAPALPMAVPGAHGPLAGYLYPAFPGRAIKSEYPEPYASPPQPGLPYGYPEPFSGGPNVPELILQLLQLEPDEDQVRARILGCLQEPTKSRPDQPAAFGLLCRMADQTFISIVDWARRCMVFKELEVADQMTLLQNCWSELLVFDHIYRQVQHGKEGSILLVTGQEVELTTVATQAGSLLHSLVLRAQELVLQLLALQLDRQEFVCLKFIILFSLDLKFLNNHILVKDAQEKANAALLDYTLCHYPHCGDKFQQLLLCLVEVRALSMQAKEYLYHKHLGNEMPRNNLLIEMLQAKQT

[8] = VP16 transactivation reporter inhibitors, counter-screen for LRH-1 inverse agonist project, cell-based, luminescence, high throughput (AID 651615; in the data active means inhibition above about 33%); settings: Gal4-VP16 luciferase reporter cells, at 3.6 µM, active compounds read high
[9] = Gal4-VP16 luciferase reporter inhibitors, counter-screen for COUP-TFII antagonist project, cell-based, luminescence, HEK293 (AID 687007; in the data active means inhibition above about 13%); settings: at 8.5 µM, active compounds read high
[10] = target: COUP transcription factor 2 (Homo sapiens) (UniProt P24468); test: NR2F2 transcriptional activity inhibitors, confirmation, cell-based, luciferase reporter, HEK293, triplicate (AID 687008;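 active means mean inhibition over three repeats above a set limit taken from the earlier primary screen, cut at about 38% in these data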;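 further: 100% = cells given the luciferase reporter alone without the COUP-TF2 vector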); settings: HEK293 NGFI-A luciferase reporter, luminescence; at 8.5 µM; active compounds read high
Chain of COUP transcription factor 2 (Homo sapiens) (P24468 whole entry, looked up): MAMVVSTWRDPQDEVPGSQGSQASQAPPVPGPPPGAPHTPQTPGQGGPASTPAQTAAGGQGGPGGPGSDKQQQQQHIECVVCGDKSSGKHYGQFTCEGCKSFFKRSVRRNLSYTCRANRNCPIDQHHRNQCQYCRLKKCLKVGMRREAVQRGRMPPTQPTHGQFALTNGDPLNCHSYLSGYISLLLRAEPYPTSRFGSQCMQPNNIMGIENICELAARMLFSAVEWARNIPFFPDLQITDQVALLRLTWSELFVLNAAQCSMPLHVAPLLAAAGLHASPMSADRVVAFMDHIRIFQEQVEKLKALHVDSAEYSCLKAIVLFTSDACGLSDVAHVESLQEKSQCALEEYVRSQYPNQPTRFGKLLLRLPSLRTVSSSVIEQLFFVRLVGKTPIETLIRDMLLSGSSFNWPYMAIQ

[11] = target: Sphingosine 1-phosphate receptor 4 (Homo sapiens) (UniProt O95977); test: S1P4 receptor antagonists, human, confirmation, cell-based (AID 1524; in the data active means inhibition above about 30%); settings: S1P4-expressing cell line, antagonist mode, reporter read-out; at 4.98 µM; active compounds read high
Chain of Sphingosine 1-phosphate receptor 4 (Homo sapiens) (O95977 whole entry, looked up): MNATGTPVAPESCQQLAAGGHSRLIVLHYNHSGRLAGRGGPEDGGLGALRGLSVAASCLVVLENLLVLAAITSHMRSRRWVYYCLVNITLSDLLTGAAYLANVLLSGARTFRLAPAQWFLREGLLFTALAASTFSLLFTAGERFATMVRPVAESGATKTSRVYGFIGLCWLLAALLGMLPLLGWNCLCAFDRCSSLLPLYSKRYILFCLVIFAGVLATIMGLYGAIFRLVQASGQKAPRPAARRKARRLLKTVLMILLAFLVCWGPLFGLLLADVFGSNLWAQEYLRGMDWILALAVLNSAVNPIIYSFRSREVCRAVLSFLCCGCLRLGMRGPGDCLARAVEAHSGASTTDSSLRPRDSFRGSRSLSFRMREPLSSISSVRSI

[12] = target: Sphingosine 1-phosphate receptor 1 (Homo sapiens) (UniProt P21453); test: S1P1 receptor antagonists, human, counter-screen for S1P4 antagonist project, cell-based (AID 1564; in the data active means inhibition above about 40%;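 further: receptor stimulated with S1P near its EC80; 0% = agonist stimulated wells and 100% = vehicle only wells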); settings: cell-based S1P1 antagonist counterscreen, at 4.98 µM, active compounds read high
Chain of Sphingosine 1-phosphate receptor 1 (Homo sapiens) (P21453 whole entry, looked up): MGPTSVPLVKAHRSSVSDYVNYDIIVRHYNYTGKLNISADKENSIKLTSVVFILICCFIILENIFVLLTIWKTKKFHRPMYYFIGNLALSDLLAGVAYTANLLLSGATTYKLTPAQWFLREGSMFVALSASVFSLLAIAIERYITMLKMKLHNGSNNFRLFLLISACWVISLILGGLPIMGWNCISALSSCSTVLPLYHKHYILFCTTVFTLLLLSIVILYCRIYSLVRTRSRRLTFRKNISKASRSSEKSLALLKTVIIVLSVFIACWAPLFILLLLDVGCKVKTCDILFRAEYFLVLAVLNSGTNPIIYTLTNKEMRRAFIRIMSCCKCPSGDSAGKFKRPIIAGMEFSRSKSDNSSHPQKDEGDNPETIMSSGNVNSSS

[13] = system: HIV-1 integrase (multimerization); test: HIV-1 IN multimer formation enhancers, counter-screen for LEDGF/p75 integration inhibitor project, biochemical, TR-FRET (AID 1053131; in the data active means activation above about 8.9%); settings: TR-FRET HIV-1 integrase multimerization, at 7.7 µM, active compounds read high
[14] = TR-FRET optical interference artefacts, confirmation, artefact control for LEDGF/p75-dependent integration inhibitor project, biochemical, HIV-1 IN multimerization (AID 1053135;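 active means inhibition above the mean over all tested compounds plus 3 SD, which no compound reached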;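 further: 0% = integrase with antibodies and DMSO and 100% = antibodies without integrase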); settings: TR-FRET optical interference counterscreen, at 7.7 µM, active compounds read high
[15] = system: HIV-1 integrase / human LEDGF/p75 complex; test: inhibitors of HIV-1 IN-LEDGF/p75 DNA integration, confirmation, biochemical, TR-FRET (AID 1053136; in the data active means inhibition above about 14%); settings: TR-FRET LEDGF/p75-dependent HIV-1 integration, at 3.7 µM, active compounds read high
[16] = target: Peroxisome proliferator-activated receptor gamma (Homo sapiens) (UniProt P37231); test: agonists of PPARgamma SRC-2 coactivator recruitment, confirmation, biochemical, HTS (AID 1297; in the data active means activation above about 22%;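 further: 0% = vehicle alone and 100% = reference agonist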); settings: biochemical SRC-2 recruitment by PPARgamma; at 8 µM; active compounds read high
Chain of Peroxisome proliferator-activated receptor gamma (Homo sapiens) (P37231 whole entry, looked up): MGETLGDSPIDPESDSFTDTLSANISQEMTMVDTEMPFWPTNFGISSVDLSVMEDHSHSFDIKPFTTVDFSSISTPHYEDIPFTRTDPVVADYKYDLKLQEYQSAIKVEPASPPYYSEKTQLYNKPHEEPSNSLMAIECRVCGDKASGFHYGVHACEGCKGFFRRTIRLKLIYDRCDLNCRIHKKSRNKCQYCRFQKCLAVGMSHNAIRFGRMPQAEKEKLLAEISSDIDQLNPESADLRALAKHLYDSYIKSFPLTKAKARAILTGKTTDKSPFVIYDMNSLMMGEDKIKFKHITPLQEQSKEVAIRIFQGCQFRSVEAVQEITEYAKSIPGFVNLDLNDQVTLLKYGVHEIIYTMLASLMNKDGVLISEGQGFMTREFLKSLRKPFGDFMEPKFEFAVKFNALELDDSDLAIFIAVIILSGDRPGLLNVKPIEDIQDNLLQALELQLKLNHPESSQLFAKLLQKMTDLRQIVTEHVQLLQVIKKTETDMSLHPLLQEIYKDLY

[17] = target: Peroxisome proliferator-activated receptor gamma (Homo sapiens) (UniProt P37231); test: PPARgamma agonists recruiting SRC-1 coactivator, confirmation, biochemical (AID 1300; in the data active means activation above about 20%;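 further: 0% = vehicle wells and 100% = reference agonist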); settings: PPARgamma–SRC-1 coactivator recruitment biochemical assay; at 8 µM; active compounds read high
[18] = target: Peroxisome proliferator-activated receptor gamma (Homo sapiens) + Nuclear receptor coactivator 3 (Homo sapiens) (UniProt P37231+Q9Y6Q9); test: PPARgamma-driven SRC-3 coactivator recruitment agonists, confirmation, biochemical (AID 1301; in the data active means activation above about 24%;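 further: 0% = vehicle wells and 100% = reference agonist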); settings: biochemical PPARgamma-SRC-3 coactivator recruitment, agonist mode; at 8 µM; active compounds read high
[19] = KLF5 expression inhibitors, confirmation, DLD-1 cells, luminescence (AID 1834;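 active means inhibition above a set limit taken from the earlier primary screen, cut at about 63% in these data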;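 further: 0% = DMSO wells and 100% = LY294002 at 200 µM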); settings: DLD-1 KLF5 promoter firefly luciferase reporter, at 4 µM, active compounds read high
[20] = cytotoxicity in rat IEC-6 cells, cytotoxicity control for KLF5 inhibitor project, cell-based, luminescence, triplicate (AID 1905; in the data active means inhibition above about 23%;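 further: cells exposed to compounds for 48 hours before viability read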); settings: IEC-6 rat intestinal cells, viability luminescence; at 4 µM; active compounds read high
[21] = target: Nuclear receptor coactivator 3 (Homo sapiens) (UniProt Q9Y6Q9); test: SRC3 coactivator transcriptional activity inhibitors, confirmation, cell-based, luminescence, quadruplicate (AID 588792;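 active means mean inhibition over 43.08%, the solvent-only control mean plus 3 SD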;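 further: 0% = DMSO treated cells and 100% = gossypol at 36 µM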); settings: HEK293 GAL4-SRC3 luciferase reporter, at 3.6 µM, active compounds read high
Chain of Nuclear receptor coactivator 3 (Homo sapiens) (Q9Y6Q9 whole entry, looked up, the tested form may be a part): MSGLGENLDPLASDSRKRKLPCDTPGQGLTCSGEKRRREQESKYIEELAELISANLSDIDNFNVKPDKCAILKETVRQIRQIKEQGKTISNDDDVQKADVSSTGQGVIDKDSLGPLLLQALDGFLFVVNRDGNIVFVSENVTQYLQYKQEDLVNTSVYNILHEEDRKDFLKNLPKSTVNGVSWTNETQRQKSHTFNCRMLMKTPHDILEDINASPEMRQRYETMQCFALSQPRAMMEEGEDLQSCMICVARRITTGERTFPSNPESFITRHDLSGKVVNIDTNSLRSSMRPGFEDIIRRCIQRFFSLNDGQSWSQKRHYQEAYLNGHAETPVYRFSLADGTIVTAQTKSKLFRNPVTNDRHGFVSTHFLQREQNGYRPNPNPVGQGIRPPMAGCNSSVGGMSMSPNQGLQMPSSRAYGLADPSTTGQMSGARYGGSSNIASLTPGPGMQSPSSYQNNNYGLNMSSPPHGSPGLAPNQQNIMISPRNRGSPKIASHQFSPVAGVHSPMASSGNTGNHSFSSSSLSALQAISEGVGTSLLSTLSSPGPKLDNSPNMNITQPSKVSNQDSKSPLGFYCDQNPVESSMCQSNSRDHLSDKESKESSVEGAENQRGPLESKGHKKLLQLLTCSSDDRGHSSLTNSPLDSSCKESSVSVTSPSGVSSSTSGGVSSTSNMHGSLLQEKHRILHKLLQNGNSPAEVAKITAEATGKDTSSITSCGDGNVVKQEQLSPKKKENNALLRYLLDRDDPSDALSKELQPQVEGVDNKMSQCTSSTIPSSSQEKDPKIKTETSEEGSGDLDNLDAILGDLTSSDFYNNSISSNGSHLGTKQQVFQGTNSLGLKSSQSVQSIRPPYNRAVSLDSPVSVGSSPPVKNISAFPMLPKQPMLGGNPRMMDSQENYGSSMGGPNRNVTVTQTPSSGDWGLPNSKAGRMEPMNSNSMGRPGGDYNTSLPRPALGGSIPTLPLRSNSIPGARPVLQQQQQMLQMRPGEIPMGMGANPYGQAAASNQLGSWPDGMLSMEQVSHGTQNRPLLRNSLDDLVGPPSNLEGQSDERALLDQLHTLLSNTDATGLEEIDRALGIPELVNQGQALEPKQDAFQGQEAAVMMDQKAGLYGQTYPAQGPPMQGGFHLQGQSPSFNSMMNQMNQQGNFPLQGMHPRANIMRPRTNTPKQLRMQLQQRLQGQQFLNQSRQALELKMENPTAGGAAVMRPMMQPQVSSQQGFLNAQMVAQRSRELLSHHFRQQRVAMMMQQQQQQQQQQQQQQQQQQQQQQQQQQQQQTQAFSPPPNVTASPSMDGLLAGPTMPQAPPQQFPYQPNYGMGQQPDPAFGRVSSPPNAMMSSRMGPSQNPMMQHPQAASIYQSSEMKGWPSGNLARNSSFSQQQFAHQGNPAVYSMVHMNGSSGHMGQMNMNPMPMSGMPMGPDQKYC

[22] = system: transactivating tegument protein VP16 (Human herpesvirus 1), Gal4-VP16 luciferase reporter; test: VP16 transactivation inhibitors, counter-screen for SRC3 inhibitor project, cell-based, luminescence, high throughput (AID 588794; in the data active means inhibition above about 30%); settings: mammalian cells, VP16-driven luciferase reporter luminescence; at 3.6 µM; active compounds read high
[23] = target: Nuclear receptor coactivator 1 (Homo sapiens) (UniProt Q15788); test: SRC1 coactivator transcriptional activity inhibitors, confirmation, cell-based, luminescence, quadruplicate (AID 588820;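 active means mean inhibition above 46.68%, the untreated control wells mean plus 3 SD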;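 further: 0% = DMSO wells and 100% = gossypol 36 µM treated wells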); settings: HEK293 GAL4-SRC1 luciferase reporter, at 3.6 µM, active compounds read high
[24] = VP16 transactivation inhibitors, counter-screen for SRC1 inhibitor project, cell-based, luminescence, high throughput (AID 588824; in the data active means inhibition above about 25%); settings: cell-based VP16 transactivation luciferase luminescence; at 3.6 µM; active compounds read high
[25] = target: Photoreceptor-specific nuclear receptor (Homo sapiens) (UniProt Q9Y5X4); test: NR2E3 agonist confirmation in cells, cell-based, luminescence, CHO-S two-hybrid (AID 624378;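 active means average inhibition above a cutoff equal to the mean inhibition of all tested compounds plus one SD, cut at about 70% in these data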;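 further: 0% = DMSO in NR2E3 cells and 100% = DMSO in cells lacking NR2E3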); settings: CHO-S mammalian two-hybrid NR2E3-NCOR, luciferase luminescence; at 3.98 µM; active compounds read high
Chain of Photoreceptor-specific nuclear receptor (Homo sapiens) (Q9Y5X4 whole entry, looked up, the tested form may be a part): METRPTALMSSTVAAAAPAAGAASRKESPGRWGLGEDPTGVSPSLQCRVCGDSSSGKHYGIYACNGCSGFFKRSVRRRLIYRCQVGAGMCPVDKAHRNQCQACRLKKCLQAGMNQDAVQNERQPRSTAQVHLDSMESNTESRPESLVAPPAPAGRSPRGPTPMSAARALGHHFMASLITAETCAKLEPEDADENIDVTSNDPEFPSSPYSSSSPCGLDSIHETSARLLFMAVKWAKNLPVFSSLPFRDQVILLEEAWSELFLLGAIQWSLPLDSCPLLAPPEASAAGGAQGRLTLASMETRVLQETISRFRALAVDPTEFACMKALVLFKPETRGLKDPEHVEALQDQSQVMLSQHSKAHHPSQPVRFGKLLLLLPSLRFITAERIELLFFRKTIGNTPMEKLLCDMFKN

[26] = GAL4-VP16 reporter modulators, confirmation, counter-screen for NR2E3 agonist project, cell-based, luminescence, CHO-S, high throughput (AID 624379;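 active means mean inhibition above a cutoff equal to the average over all tested compounds plus one standard deviation, cut at about 70% in these data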;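 further: 0% = DMSO with VP16-transfected cells and 100% = DMSO with cells lacking VP16; higher means less reporter light so more repression of VP16 activity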); settings: CHO-S GAL4-VP16 luciferase reporter, at 3.98 µM, active compounds read high

SMILES: Cc1ccc(C(O)P(=O)(Oc2ccccc2)Oc2ccccc2)cc1 (stereo not given)
- inhibition [1]: 59.9% (active)

SMILES: CC1=CC(=Cc2sc3ccccc3[n+]2C)C=C(C)O1
- inhibition [2]: 77.1% (active)
- inhibition [3]: 22.8% (active)
- inhibition [4]: 22.2% (active)
- inhibition [5]: 50.2% (active)
- inhibition [6]: 105% (active)
- inhibition [7]: 80.4% (active)
- inhibition [8]: 87.6% (active)
- inhibition [9]: 8.63%
- inhibition [10]: 55% (active)

SMILES: Cc1oc(-c2ccccc2)nc1CN1C(=O)CN=C(c2ccccc2)c2ccccc21
- inhibition [1]: 66.1% (active)

SMILES: O=C(CN1CC=C(c2ccccc2)CC1)Nc1c(Cl)cccc1Cl
- inhibition [1]: 28.2% (active)

SMILES: NP(=O)(Oc1ccc(Cl)cc1)Oc1ccc(Cl)cc1
- inhibition [1]: 63.4% (active)

SMILES: C[n+]1c2ccccc2nc2ccc(NCCO)cc21
- inhibition [1]: 35% (active)

SMILES: CN(C)CC1Oc2ccccc2OC1(O)c1ccccc1 (stereo not given)
- inhibition [11]: 100% (active)
- inhibition [12]: 23.3%

SMILES: Cc1c(C(=O)O)cccc1-n1c(C)cc(/C=C2\C(=O)NC(=O)N(c3ccc4c(c3)OCO4)C2=O)c1C
- activation [13]: 0.15%
- inhibition [14]: -0.77%
- inhibition [15]: 22.9% (active)

SMILES: Cc1cc(/C=C2/C(=O)NC(=O)N(Cc3ccco3)C2=O)c(C)n1-c1ccc(C(=O)O)cc1
- activation [13]: 5.24%
- inhibition [14]: -26.4%
- inhibition [15]: 36.5% (active)

SMILES: CSC1=NP(=S)(SC)N(C)c2nc3n(c21)CCC3 (stereo not given)
- activation [16]: 51.6% (active)
- activation [17]: 33.3% (active)
- activation [18]: 35.7% (active)

SMILES: CN(C)C1(c2nnnn2CCOC(=O)Nc2ccc(Cl)cc2)CCCCC1
- inhibition [1]: 25%

SMILES: CCCCCCCCCCCCn1ccc(=N)cc1
- inhibition [19]: 62.6% (active)
- inhibition [20]: 46.8% (active)
- inhibition [21]: 67.6% (active)
- inhibition [22]: 78.8% (active)
- inhibition [23]: 53.8% (active)
- inhibition [24]: 78.9% (active)
- inhibition [25]: 99.7% (active)
- inhibition [26]: 86.7% (active)
- inhibition [5]: 74.4% (active)
- inhibition [6]: 101% (active)
- inhibition [7]: 92.7% (active)
- inhibition [8]: 89.8% (active)
- inhibition [9]: 14.2% (active)
- inhibition [10]: 76.4% (active)
